Compounds with a hit are over-represented: about 1.1% of the library has one in this group of screens.
RecA splice inh = Mtb RecA intein splicing inhibition. P9WHJ3. cell-free RecA intein splicing, fluorescence. inhibition, % (test concentration not listed). actives 0.75% (n = 290,000). AID 2221; in the data active = inhibition above about 30%
Rv3671c protease = inhibits the M. tuberculosis serine protease Rv3671c. P9WHR9. inhibition, % at 5.96 µM. actives 0.048% (n = 320,000). AID 2606; in the data active = inhibition above about 38%;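 also: extracellular domain of Rv3671c used as enzyme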
Mtb bLac sens = beta-lactam sensitization of Mtb H37Rv; M. tuberculosis H37Rv growth with meropenem, percent inhibition; inhibition, % at 25 µM; actives 0.27% (n = 330,000); AID 434955;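 also: growth measured after seven days incubation then overnight dye step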
SSB-PriA inh = inhibitors of Klebsiella pneumoniae PriA binding to SSB C-terminal tail | AlphaScreen SSBct-PriA binding, biotinylated peptide | inhibition, % at 33 µM | actives 0.6% (n = 430,000); in the data active = inhibition mostly above about 37%, no sharp cut-off; inactive = mostly below about 20%
Mtb UGM inh = inhibitors of M. tuberculosis UDP-galactopyranose mutase | P9WIQ1 | purified UGM, fluorescence polarization probe displacement | inhibition, % at 10 µM | actives 0.06% (n = 320,000); in the data active = inhibition above about 10%, passing the limit was not always enough
Target sequence (P9WIQ1 whole entry, looked up): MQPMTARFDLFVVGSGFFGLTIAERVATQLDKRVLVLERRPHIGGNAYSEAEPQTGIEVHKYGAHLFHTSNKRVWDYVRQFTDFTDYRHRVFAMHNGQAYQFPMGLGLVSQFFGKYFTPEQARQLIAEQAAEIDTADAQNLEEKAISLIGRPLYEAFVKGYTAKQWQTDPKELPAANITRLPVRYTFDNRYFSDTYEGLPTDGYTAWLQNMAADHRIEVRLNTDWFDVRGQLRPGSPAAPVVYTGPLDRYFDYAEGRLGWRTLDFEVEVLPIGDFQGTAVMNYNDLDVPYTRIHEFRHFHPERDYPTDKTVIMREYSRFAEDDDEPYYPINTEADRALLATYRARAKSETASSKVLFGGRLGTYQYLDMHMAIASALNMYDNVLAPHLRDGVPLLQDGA
GFP chromo cs = counter-screen: blocks GFP chromophore formation; EC50, µM; cell-free GFP chromophore formation, fluorescence; shares compounds with RecA splice inh; actives 83% (n = 2,100)
Of the large screens only hits and unclear results are named; the others gave an inactive call (follow-up assays come after a bar, where shown). Unless noted, no rule for the calls is given here.

O=[N+]([O-])c1c(NCCCO)cc(Sc2ccc(Cl)cc2)c2nonc12	none
CCOc1ccc(S(=O)(=O)N=C2C=CC(=O)c3ccccc32)cc1	none (no result: RecA splice inh, Rv3671c protease, Mtb bLac sens, Mtb UGM inh)
Cc1ccc(Sc2ccc(NC(=O)CCl)cc2)cc1C	RecA splice inh 65.7 | GFP chromo cs 7.34
Cc1ccc(Cn2cc(-c3noc(C(=O)Nc4ccc(F)c(Cl)c4)n3)nn2)cc1	none (no result: RecA splice inh, Rv3671c protease, Mtb bLac sens, Mtb UGM inh)
O=C(CSc1ccc(-c2ccccn2)nn1)Nc1nccs1	none
O=C(CCl)N1c2ccccc2CCc2ccccc21	RecA splice inh 79.9 (no result: SSB-PriA inh) | GFP chromo cs 21.7
CCOC(=O)c1c(OCC)[nH]c2c1cc(O)c1ccccc12	RecA splice inh 95 | GFP chromo cs 4.3
COc1ccccc1NC(=O)CSc1nc2c(sc(=S)n2-c2ccccc2C)c(=O)[nH]1	none (no result: RecA splice inh, Rv3671c protease, Mtb bLac sens, Mtb UGM inh)
CCOC(=O)c1cnc2ccc(C)cc2c1Sc1ccccc1	RecA splice inh 62.8 | GFP chromo cs 37.7
O=c1[nH]c(CCl)nc2cc(-c3ccc(F)cc3)sc12	RecA splice inh 36 | GFP chromo cs 31
O=C1C=C(Nc2ccc(O)cc2)C(=O)c2ccccc21	RecA splice inh 72.5 | GFP chromo cs 3.65
N#CC1(NC(=O)COC(=O)c2cc(O)c3ccccc3c2O)CCCCC1	RecA splice inh 81.4 | GFP chromo cs 4.83
Cc1ccc(S(=O)(=O)N(C(=O)c2ccncc2)c2ccc(OC(=O)c3ccncc3)c3ccccc23)cc1	RecA splice inh 47 | GFP chromo cs 0.75
CCOC(=O)c1ccc(NC2=CC(=O)C(=O)c3ccccc32)cc1	RecA splice inh 42 | GFP chromo cs 2.7
COc1ccccc1COc1cc(NC(=O)C2CCCN(c3cc(-n4ccnc4)ncn3)C2)ncn1 (stereo unspecified)	none (no result: RecA splice inh, Rv3671c protease, Mtb bLac sens, Mtb UGM inh)
CCOc1cccc2sc(N(CCCn3ccnc3)C(=O)c3ccco3)nc12	none (no result: RecA splice inh, Rv3671c protease, Mtb bLac sens, Mtb UGM inh)
Cc1ccc(C)c(Sc2ccc(NC(=O)CCl)cc2)c1	RecA splice inh 91.2 | GFP chromo cs 6.96
CC(C)NC(=O)c1ccccc1NC(=O)C1COc2ccccc2O1 (stereo unspecified)	none (no result: RecA splice inh)
Nc1ccc2cn[nH]c2c1	RecA splice inh 77.8 | GFP chromo cs 21.6
COc1ccc(OC)c(C2C(C#N)=C(N)Oc3c2c(C)nn3-c2cccc(Cl)c2)c1 (stereo unspecified)	RecA splice inh 37.4 | GFP chromo cs 37.8
Cc1nc(-n2nc(-c3ccco3)cc2NC(=O)c2cc(=O)c3ccccc3o2)[nH]c(=O)c1C	none (no result: RecA splice inh, Rv3671c protease, Mtb bLac sens, Mtb UGM inh)
Cc1cc(C)c(C(CC(=O)c2cccs2)C(C#N)C#N)c(C)c1 (stereo unspecified)	RecA splice inh 83 | GFP chromo cs 8.6
c1ccc(N2CCN(c3nc(-c4ccccn4)nc4ccccc34)CC2)cc1	none
Cc1nn(-c2cccc(Cl)c2)c2c1C(c1cccnc1)C(C#N)=C(N)O2 (stereo unspecified)	RecA splice inh 34.7 | GFP chromo cs 21.3
Cc1[nH][nH]c(=O)c1C(c1ccc(Br)cc1)c1c(C)[nH][nH]c1=O	RecA splice inh 98 | GFP chromo cs 0.81
O=C(CCl)NN=C(c1ccccc1)c1ccccc1	RecA splice inh 59.0 | GFP chromo cs 25.7
CC(C)CC1C(C#N)=C(N)Oc2n[nH]c(-c3cccs3)c21 (stereo unspecified)	RecA splice inh 86 | GFP chromo cs inactive
COc1ccc2sc(N(CCN(C)C)C(=O)c3ccccc3F)nc2c1	none (no result: RecA splice inh, Rv3671c protease, Mtb bLac sens, Mtb UGM inh)
Nc1c(O)cccc1C(=O)O	RecA splice inh 71.5 | GFP chromo cs 6.1
Cc1cc(C(=O)c2ccc(C(C)(C)C)cc2)c(NC(=O)CCl)s1	RecA splice inh 67.2 | GFP chromo cs 33.8
O=C(O)CSCC(=O)Nc1ccc(Cl)cc1C(F)(F)F	none
CC(=O)Nc1ccc(NC2=CC(=O)c3ccccc3C2=O)cc1	none
O=C(N/N=C/c1ccc([N+](=O)[O-])o1)c1ccc(O)cc1	RecA splice inh 55.8 (no result: SSB-PriA inh) | GFP chromo cs inactive
CN1CCN(/C=C(\C#N)C(=O)NCCc2ccccc2)CC1	none (no result: RecA splice inh, Rv3671c protease, Mtb bLac sens, Mtb UGM inh)
CC(C)(c1ccccc1)c1ccc(OCC2CO2)cc1 (stereo unspecified)	RecA splice inh 41 | GFP chromo cs inactive
CC(C)CC1C(C#N)=C(N)Oc2c1c(=O)oc1ccccc21 (stereo unspecified)	none
CCCc1[nH]nc2c1C(C1CCCCC1)C(C#N)=C(N)O2 (stereo unspecified)	none
COCc1[nH]nc2c1C(c1ccsc1)C(C#N)=C(N)O2 (stereo unspecified)	RecA splice inh 64 | GFP chromo cs 35
CCOc1ccc2c(c1)-c1c(ssc1=S)C(C)(C)N2	RecA splice inh 50.7 | GFP chromo cs 11.6
CC(=O)OCCNc1cc(SCc2ccco2)c2nonc2c1[N+](=O)[O-]	RecA splice inh 78.3 | GFP chromo cs 11
Cc1nc(N)nc(-c2ccccn2)n1	none (no result: RecA splice inh, Rv3671c protease, Mtb bLac sens, Mtb UGM inh)
CC(=NNc1ccccc1)c1cccc(N)c1	none (no result: RecA splice inh, Rv3671c protease, Mtb bLac sens, Mtb UGM inh)
CCCc1[nH]nc2c1C(c1ccsc1)C(C#N)=C(N)O2 (stereo unspecified)	RecA splice inh 66 | GFP chromo cs 29
Cc1cc(=O)[nH]c(N/N=C/c2ccccn2)n1	none (no result: SSB-PriA inh)
Cc1nnc(NC(=O)Cc2csc(Nc3cccc(C(F)(F)F)c3)n2)s1	none (no result: RecA splice inh, Rv3671c protease, Mtb bLac sens, Mtb UGM inh)
O=C(Cc1ccc(F)cc1)N1CCN(c2nc(-c3ccsc3)cs2)CC1	none (no result: RecA splice inh, Rv3671c protease, Mtb bLac sens, Mtb UGM inh)
CC(=NNc1nc2ccccc2c(=O)n1O)c1ccco1	none (no result: RecA splice inh, Rv3671c protease, Mtb bLac sens, Mtb UGM inh)
CC1=NN(c2ccccc2)C(=O)C1=C(C)C	RecA splice inh 55 | GFP chromo cs 8.5
Cc1sc(NC(=O)CCl)c(C(=O)c2ccccc2)c1C	RecA splice inh 62.9 | GFP chromo cs 31.8
CC(=O)OCCNc1cc(Sc2nc3ccccc3[nH]2)c2nonc2c1[N+](=O)[O-]	none
COc1ccc(-c2ccc(S(=O)(=O)N3CCCCCC3)cc2)cc1	none (no result: RecA splice inh, Rv3671c protease, Mtb bLac sens, Mtb UGM inh)
COC(=O)C(O)(c1c(C)[nH]n(-c2ccccc2)c1=O)C(F)(F)F (stereo unspecified)	RecA splice inh 92.0 | GFP chromo cs 7.54
CCCN1CCCc2cc(CCNC(=O)C(=O)NCc3ccccc3Cl)ccc21	none (no result: RecA splice inh, Rv3671c protease, Mtb bLac sens, Mtb UGM inh)
COC1=C(Nc2ccc(O)cc2)C(=O)c2ccccc2C1=O	RecA splice inh 57.9 | GFP chromo cs 13.1
CC(=O)NCCn1c(SCC(=O)NCc2ccco2)nc2ccccc2c1=O	RecA splice inh 66.6 | GFP chromo cs 24.9
O=C(OC1CN(c2nc3ccccc3s2)C1)C1CCN(S(=O)(=O)c2ccc(Cl)s2)CC1	none (no result: RecA splice inh, Rv3671c protease, Mtb bLac sens, Mtb UGM inh)
O=C(Cn1nc(C(=O)N2CCOCC2)cc1-c1cccs1)NCc1ccco1	none (no result: RecA splice inh, Rv3671c protease, Mtb bLac sens, Mtb UGM inh)
CCOC(=O)c1cnc2ccc(C)cc2c1N(C)Cc1ccccc1	none
Cc1ccc(OC[C@@H](O)CN2CCCC2)cc1	none (no result: RecA splice inh, Rv3671c protease, Mtb bLac sens, Mtb UGM inh)
O=C(NCC(=O)N1CCC(Oc2ccccn2)CC1)c1ccccc1	none (no result: RecA splice inh, Rv3671c protease, Mtb bLac sens, Mtb UGM inh)
O=C(CN1CC(=O)Oc2ccccc21)OCC(=O)c1ccc(Cl)cc1	none (no result: RecA splice inh, Rv3671c protease, Mtb bLac sens, Mtb UGM inh)
CC1CCCN(C(=O)COc2ccc(NC(=O)c3cccs3)cc2)C1 (stereo unspecified)	RecA splice inh 44.3 | GFP chromo cs inactive
CCc1ccc(S(=O)(=O)/N=C2\C=C(Nc3ccc(O)cc3)C(=O)c3ccccc32)cc1	RecA splice inh 97.3 (no result: SSB-PriA inh) | GFP chromo cs 0.498

Compound activity as filed in PubChem.
